{
  "source": "the supplement of paper PMC10681739",
  "data": [
    {"target": "RUNX1 (UniProt Q01196)", "sequence (Q01196 whole entry)": "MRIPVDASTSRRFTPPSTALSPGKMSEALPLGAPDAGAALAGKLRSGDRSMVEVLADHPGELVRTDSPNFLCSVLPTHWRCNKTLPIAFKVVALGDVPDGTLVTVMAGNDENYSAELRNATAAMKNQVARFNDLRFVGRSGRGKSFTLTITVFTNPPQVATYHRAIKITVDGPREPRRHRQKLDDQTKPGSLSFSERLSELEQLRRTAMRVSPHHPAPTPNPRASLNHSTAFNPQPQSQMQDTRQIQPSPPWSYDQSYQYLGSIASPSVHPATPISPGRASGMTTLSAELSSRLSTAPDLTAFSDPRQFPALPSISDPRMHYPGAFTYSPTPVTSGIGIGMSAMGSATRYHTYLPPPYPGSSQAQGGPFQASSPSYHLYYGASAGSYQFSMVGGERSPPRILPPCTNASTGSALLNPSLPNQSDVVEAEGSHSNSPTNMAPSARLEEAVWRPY", "assay": "RUNX1 binding intensity (PBM fluorescence) in presence of ETS1, normalised to RUNX1-only experiment (arbitrary fluorescence units); higher = stronger binding", "conditions": "RUNX1 concentration 2 nM; ETS1 concentration 25 nM", "method": "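Cooperative gcPBM on 36-bp genomic probes with neighbouring ETS1 and RUNX1 sites. Recombinant human RUNX1 (2 nM) was incubated alone or with ETS1 (25 nM) and detected with anti-RUNX1 antibody plus Alexa488 secondary. Values are medians over 4 replicate spots; the RUNX1+ETS1 data were normalised to the RUNX1-only data. The probes sit in constant array flanks that are not printed.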", "values": [
      {"sequence": "GGGCGGGTCAGCGGAAGTGAGGGCGGTTGAGGCTGG", "RUNX1 binding intensity": 1320},
      {"sequence": "TGGAAGAGGGCAGGAAGTGTTGTGGTCACTCCCACC", "RUNX1 binding intensity": 1530},
      {"sequence": "CCGCTTCCTTAGAGGTTAAGTGGTGGTGGTTCAGTT", "RUNX1 binding intensity": 1230},
      {"sequence": "CTGCGTTTCCTCTGAGTTTTGCATGTTGAGGTTGGA", "RUNX1 binding intensity": 1280},
      {"sequence": "GGCGGTGACCGGAAGAGCTGAGTCACCGCAGGCGAC", "RUNX1 binding intensity": 1600},
      {"sequence": "GGCGGATGGGGAGAAGAGAGTGGCTGTGGTCTCTGG", "RUNX1 binding intensity": 712},
      {"sequence": "GAGGCGTTTCCGCCTCCTTTTCGCGGTTGCCTTCTC", "RUNX1 binding intensity": 2790},
      {"sequence": "ATGGAAAGGAAGTCGGTGGGAAACCGCCTCAGCGGT", "RUNX1 binding intensity": 1200},
      {"sequence": "AGGACACAGACAGGAAACCCGCAGGCTTTGTTTTTT", "RUNX1 binding intensity": 1470},
      {"sequence": "CAAGAGCCGGAAGTCCCTTGTGCCGCAGTCCTTCCC", "RUNX1 binding intensity": 1510},
      {"sequence": "TCTGTGAAAAAGGATGTGCGGTTATGGAGGAGAACT", "RUNX1 binding intensity": 1930},
      {"sequence": "GGGGGCGGAAGTTTCGGTGCATTGTGGGTTCTCCTG", "RUNX1 binding intensity": 1140},
      {"sequence": "TACAGCCAGGAAATGGGGAGGGTGCTGCGGGCGGCA", "RUNX1 binding intensity": 917},
      {"sequence": "GCTTGCTCCCACAGGAAACCGCAGGCTTCGGGCACA", "RUNX1 binding intensity": 12000},
      {"sequence": "CCCCGCCTCTTCCGCTTCTGTGGTCTGATCTGCCTG", "RUNX1 binding intensity": 3860},
      {"sequence": "TCTCTACTTCCCATTATTTCTGTGGTTAATTTCACC", "RUNX1 binding intensity": 13500},
      {"sequence": "AGCGGCCTGGGAGGAGGATGTGGTTACGTGGAGACC", "RUNX1 binding intensity": 1510},
      {"sequence": "CTGGTTTCATTTCCGGGTGCGGCTTCTGTCATAAAG", "RUNX1 binding intensity": 2460},
      {"sequence": "GCCACAGCCGGAAGCAGGCTGACCACAAGTGCTAAG", "RUNX1 binding intensity": 6190},
      {"sequence": "GTTAGAGGAAGAGGAAGCGGTCAAGAGATCGTCACA", "RUNX1 binding intensity": 1810},
      {"sequence": "GACAGGAAGCCCGCGGCAGCCTCCGTGGTTGCAGAT", "RUNX1 binding intensity": 1090},
      {"sequence": "GCTCATTTATGCATCCTGTGGTCTGTGTGTGTTTCG", "RUNX1 binding intensity": 1390},
      {"sequence": "CAGCTCTCTCGCTTCCTGTGGTGTAAACATGAAGCA", "RUNX1 binding intensity": 1500},
      {"sequence": "AGATGCAGAACAGGAAGTGGTTTAGAAAGCCACTCT", "RUNX1 binding intensity": 2720},
      {"sequence": "TACAACTTGCAACGGAAACCACTTCAGGTTCATTAC", "RUNX1 binding intensity": 866},
      {"sequence": "GACCACTTCCTTTCTGTGTTTTGTGGTTTCACAACT", "RUNX1 binding intensity": 9060},
      {"sequence": "TTGAGGGGAAGGGGAGGAAGTGGTCATTGGAACTTG", "RUNX1 binding intensity": 990},
      {"sequence": "ACCCGGATGTCGTTGGGCAGGAACTGCGGTGAGGGC", "RUNX1 binding intensity": 1490},
      {"sequence": "GGGGCCTCTGCTACTTCCTAGACCGCAAAATGGAGA", "RUNX1 binding intensity": 6150},
      {"sequence": "TGGAGTGGAGGAAGTGGTGTTACCACAGCTCAGAGG", "RUNX1 binding intensity": 1230},
      {"sequence": "TTTACAGGAAATATCCAGAACAGGTAAACCCACAGA", "RUNX1 binding intensity": 926},
      {"sequence": "CGACCGGAACCACTCTGAGGCGCTGCCGCAGACACC", "RUNX1 binding intensity": 1010},
      {"sequence": "TATCAATAAGGAAGTACAATCACCAAACCACAAGCC", "RUNX1 binding intensity": 1140},
      {"sequence": "ACCCACTTCCTGTTAGAGCATCTTTGCAACCACAGG", "RUNX1 binding intensity": 3000},
      {"sequence": "ATGGGTACAGGATTTCCTTTTGTGGTGATGAAAATG", "RUNX1 binding intensity": 1200},
      {"sequence": "AGCGTTGTCTTCCGGCCTCAACCACTCAGCGACCGG", "RUNX1 binding intensity": 1760},
      {"sequence": "AGCCCGGCTTCCGGCGCGTGCCGCTGCGGCTGCAGG", "RUNX1 binding intensity": 1370},
      {"sequence": "GCCACTTCCTGGAAAACAGTAATTACCACACGTCTC", "RUNX1 binding intensity": 2160},
      {"sequence": "CCGGGCTGCGGAAGGCGGGAATTCTGCGGTTCGCGG", "RUNX1 binding intensity": 1720},
      {"sequence": "CTTACCTACAGTTCCGCTTGCTGTGGTTTCAGTTAC", "RUNX1 binding intensity": 2060}
    ]}
  ]
}
